According to PubChem BioAssay AID1159580 (chemical genetic matrix, 2015):
Where “and” joins values, the source holds several entries; their conditions need not be identical. Equal entries are not always repeated. Among all 5,500 compounds or so, about 2,000 (36%) were called active. Inconclusive results (about 18%) are left out. Rule as the data show it: active = normalized growth mostly below about 0.91 (no sharp cut-off); inconclusive = no clear call, values can overlap the other calls; inactive = mostly above about 0.92. The list shows a part of the results.

Experiment: chemical genetic growth profiling, strain panel (AID 1159580);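 also: tested at 20 µM; growth read once vehicle control cultures reached saturation at 30 °C; 1 = growth at the plate median or of vehicle wells; lower values mean less growth of the strain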
Conditions: S. cerevisiae deletion strains, growth OD

Measured: normalized growth

CC1(C)O[C@@H]2CC3C4CCC5=CC(=O)C=C[C@]5(C)[C@@]4(F)[C@@H](O)C[C@]3(C)[C@]2(C(=O)CO)O1 (some centres not stated)
inactive: locus YAL013W, strain DEP1, hits give low values 1.02 | locus YAL021C, strain ccr4, hits give low values 0.99 | locus YAL026C, strain drs2, hits give low values 1 | locus YAL030W, strain snc1, hits give low values 0.996 | locus YBL061C, strain skt5, hits give low values 0.98 | locus YBR009C, strain hhf1, hits give low values 0.992 | locus YBR021W, strain FUR4, hits give low values 0.946 | locus YBR023C, strain chs3, hits give low values 0.993 | locus YBR171W, strain sec66, hits give low values 1 | locus YBR229C, strain ROT2, hits give low values 1.01 | locus YBR231C, strain swc5, hits give low values 0.987 | locus YBR279W, strain paf1, hits give low values 0.991 | locus YCL011C, strain gbp2, hits give low values 1.02 | locus YCL016C, strain dcc1, hits give low values 0.968 | locus YCL029C, strain bik1, hits give low values 1 | locus YCL061C, strain MRC1, hits give low values 1.01 | locus YCL069W, strain vba3, hits give low values 1.01 | locus YCR088W, strain abp1, hits give low values 1.01 | locus YDL005C, strain med2, hits give low values 1 | locus YDL035C, strain GPR1, hits give low values 1.01 | locus YDL040C, strain nat1, hits give low values 0.988 | locus YDL074C, strain BRE1, hits give low values 1.12 | locus YDL101C, strain DUN1, hits give low values 1.01 | locus YDL134C, strain PPH21, hits give low values 1.01 | locus YDL185W, strain tfp1, hits give low values 1.01 | locus YDL192W, strain arf1, hits give low values 1.01 | locus YDR001C, strain nth1, hits give low values 1 | locus YDR069C, strain doa4, hits give low values 0.998 | locus YDR101C, strain arx1, hits give low values 0.992 | locus YDR137W, strain rgp1, hits give low values 1.01 | locus YDR150W, strain NUM1, hits give low values 1.02 | locus YDR159W, strain sac3, hits give low values 0.928 | locus YDR162C, strain NBP2, hits give low values 1.01 | locus YDR195W, strain ref2 0.954 | locus YDR297W, strain sur2, hits give low values 0.997 | locus YDR318W, strain mcm21, hits give low values 0.987 | locus YDR334W, strain swr1, hits give low values 0.997 | locus YDR335W, strain msn5, hits give low values 1.02 | locus YDR388W, hits give low values 0.997 | locus YDR392W, strain spt3, hits give low values 0.884 | locus YDR502C, strain sam2, hits give low values 0.999 | locus YEL003W, strain gim4, hits give low values 0.991 | locus YEL037C, strain rad23, hits give low values 1.02 | locus YEL061C, strain CIN8 (second series), hits give low values 1 | locus YEL061C, strain CIN8, hits give low values 1.01 | locus YER015W, strain faa2, hits give low values 0.991 | locus YER016W, strain bim1, hits give low values 0.975 | locus YER110C, hits give low values 0.998 | locus YER111C, strain swi4, hits give low values 0.999 | locus YER155C, strain BEM2 (second series), hits give low values 0.983 | locus YER155C, strain BEM2, hits give low values 0.966 | locus YER167W, strain BCK2, hits give low values 1.01 | locus YFR010W, strain ubp6, hits give low values 1.01 | locus YGL078C, strain dbp3, hits give low values 1 | locus YGL086W, strain mad1, hits give low values 0.997 | locus YGL167C, strain pmr1, hits give low values 0.988 | locus YGL173C, strain kem1, hits give low values 0.98 | locus YGL227W, strain vid30, hits give low values 1.01 | locus YGL240W, strain doc1, hits give low values 0.953 | locus YGL248W, strain PDE1, hits give low values 1.01 | locus YGL253W, strain hxk2, hits give low values 1.02 | locus YGR078C, strain PAC10, hits give low values 1.03 | locus YGR135W, strain pre9, hits give low values 0.996 | locus YGR229C, strain SMI1, hits give low values 1.02 | locus YGR252W, strain gcn5, hits give low values 0.97 | locus YHR013C, strain ard1, hits give low values 0.956 | locus YHR027C, strain rpn1, hits give low values 1 | locus YHR030C, strain SLT2, hits give low values 1.01 and 0.993 | locus YHR079C, strain IRE1 (second series), hits give low values 0.989 | locus YHR079C, strain IRE1, hits give low values 0.989 | locus YHR094C, strain hxt1, hits give low values 0.994 | locus YHR129C, strain ARP1, hits give low values 1.01 | locus YHR142W, strain chs7, hits give low values 1.02 | locus YHR200W, strain rpn10, hits give low values 0.995 | locus YIL066C, strain RNR3, hits give low values 1.02 | locus YIL073C, strain SPO22, hits give low values 1.05 | locus YIL125W, strain kgd1, hits give low values 0.998 | locus YIR030C, strain dcg1, hits give low values 1.01 | locus YJL092W, strain hpr5, hits give low values 1 | locus YJL095W, strain BCK1 (second series), hits give low values 1 | locus YJL095W, strain BCK1, hits give low values 1.01 and 0.992 | locus YJL115W, strain asf1, hits give low values 0.993 | locus YJL129C, strain trk1, hits give low values 1.01 | locus YJL134W, strain LCB3, hits give low values 1.01 | locus YJL154C, strain vps35, hits give low values 0.999 | locus YJL164C, strain tpk1, hits give low values 0.994 | locus YJL166W, strain qcr8, hits give low values 0.996 | locus YJL168C, strain set2, hits give low values 0.993 | locus YJL187C, strain SWE1 (second series), hits give low values 1.02 | locus YJL187C, strain SWE1, hits give low values 0.976 | locus YJR043C, strain POL32, hits give low values 0.997 | locus YJR066W, strain TOR1, hits give low values 0.947
